{"source": "PubChem BioAssay (EPA / NIEHS)", "note": "The source made the active and inactive calls. How the source made its calls: active means hit-call score of the fitted dose curve at least 0.9, where 1 is the maximum; inactive means score below 0.9.", "data": [{"read-out": "Human Leukocyte Antigen - DR isotype (HLADR), HLA-DRA (gene 3122)", "test": "BSK_3C_HLADR: BioMAP Diversity Plus: 3C Assay for Human Leukocyte Antigen - DR isotype (HLADR) Biomarker Activity (AID 2283019)", "conditions": "primary human endothelial cells (HUVEC); actives raise or lower the signal", "in_short": "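ELISA readout of surface HLA-DR on human umbilical vein endothelium, taken 24 h after chemical treatment. Gain- and loss-of-signal were both fitted relative to DMSO.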", "values": [{"smiles": "CCOC(=O)COc1ccc2c(c1)CC(NCC(O)c1cccc(Cl)c1)CC2", "note": "(stereo not given)", "AC50": "27.6 µM (active)"}, {"smiles": "O=C1OC(=O)C2C3C=CC(C3)C12", "note": "(stereo not given)", "outcome": "inactive"}, {"smiles": "O=P(OC(CCl)CCl)(OC(CCl)CCl)OC(CCl)CCl", "outcome": "inactive"}, {"smiles": "CCCCCCCCCCCCCCCO", "AC50": "31.4 µM (active)"}, {"smiles": "COCCOCCOCCOC", "outcome": "inactive"}, {"smiles": "CC(C)=CCCC(C)CCO", "note": "(stereo not given)", "outcome": "inactive"}, {"smiles": "C1=CCCC=CCCC=CCC1", "outcome": "inactive"}, {"smiles": "CC[C@H]1CC[C@H](NCc2cc3c(cc2OC)[C@H]2C[C@H]2C(=O)N3C)[C@H](c2ccccc2)N1", "outcome": "inactive"}, {"smiles": "O=C(CCCCCCCCc1cccnc1)N1CCC(C=C(c2ccccc2)c2ccccc2)CC1", "AC50": "6.54 µM (active)"}, {"smiles": "CC(C)(O)c1coc(S(=O)(=O)NC(=O)Nc2c3c(cc4c2CCC4)CCC3)c1", "outcome": "inactive"}, {"smiles": "CCN(C(=O)c1cc(C)cc(OC[C@H](C)Nc2ccncc2)c1)C(C)C", "outcome": "inactive"}, {"smiles": "Cc1ccc(S(=O)(=O)O)cc1C", "outcome": "inactive"}, {"smiles": "CNS(=O)(=O)c1cc(C(=O)N2CCC(CCN3C4CCC3CC(n3c(C)nc5ccccc53)C4)(c3cccc(F)c3)CC2)c(Cl)cc1F", "note": "(stereo not given)", "AC50": "28.9 µM (active)"}, {"smiles": "CCCCC(CC)COC(=O)CCCCCCCCC(=O)OCC(CC)CCCC", "note": "(stereo not given)", "outcome": "inactive"}, {"smiles": "O=C(NS(=O)(=O)/C=C/c1ccccc1)c1ccc(F)cc1Cl", "outcome": "inactive"}, {"smiles": "CCOc1cccc(-n2cc(C(=O)N3CCN(c4cc(C(=O)O)c5ccccc5c4)CC3)nc2-c2ccc(C)cc2)c1", "AC50": "15.3 µM (active)"}, {"smiles": "O=C(OC[C@H]1O[C@@H](OC(=O)c2cc(O)c(O)c(OC(=O)c3cc(O)c(O)c(O)c3)c2)[C@H](OC(=O)c2cc(O)c(O)c(OC(=O)c3cc(O)c(O)c(O)c3)c2)[C@@H](OC(=O)c2cc(O)c(O)c(OC(=O)c3cc(O)c(O)c(O)c3)c2)[C@@H]1OC(=O)c1cc(O)c(O)c(OC(=O)c2cc(O)c(O)c(O)c2)c1)c1cc(O)c(O)c(OC(=O)c2cc(O)c(O)c(O)c2)c1", "AC50": "9.13 µM (active)"}, {"smiles": "COCCOc1cc2cc(C(=O)NC3CCN(C(C)C)CC3)n(CC(=O)Nc3ccc(Cl)cn3)c2cn1", "outcome": "inactive"}, {"smiles": "CCc1cc(SCc2sc(-c3ccc(C(F)(F)F)cc3)nc2CN2CCN(c3ccc(OC)cc3)CC2)ccc1OCC(=O)O", "AC50": "11.4 µM (active)"}, {"smiles": "CCCCCCCCO", "outcome": "inactive"}, {"smiles": "CC(C)CCCCCCOC(=O)c1ccc(C(=O)OCCCCCCC(C)C)c(C(=O)OCCCCCCC(C)C)c1", "outcome": "inactive"}, {"smiles": "Nc1nc2ncc(CNc3ccc(C(=O)N[C@@H](CCC(=O)O)C(=O)O)cc3)nc2c(=O)[nH]1", "outcome": "inactive"}, {"smiles": "Cn1c(=O)cc(Oc2ccc(F)cc2F)c2cnc(NCC(C)(C)O)nc21", "AC50": "3.11 µM (active)"}, {"smiles": "CC(=O)OCCC(C)C", "outcome": "inactive"}, {"smiles": "COC(=O)CC(=O)OC", "outcome": "inactive"}, {"smiles": "Cc1c(-c2cccnc2)c2ccccc2n1CCCCC(=O)O", "outcome": "inactive"}, {"smiles": "Nc1cccc(N)c1", "outcome": "inactive"}, {"smiles": "CC[C@H](C)C(=O)O[C@H]1C[C@@H](C)C=C2C=C[C@H](C)[C@H](CC[C@@H]3C[C@@H](O)CC(=O)O3)[C@H]21", "AC50": "31.5 µM (active)"}, {"smiles": "COC(=O)c1ccccc1O", "outcome": "inactive"}, {"smiles": "CC[C@H]1OC(=O)[C@H](C)[C@@H](O[C@H]2C[C@@](C)(OC)[C@@H](O)[C@H](C)O2)[C@H](C)[C@@H](O[C@@H]2O[C@H](C)C[C@H](N(C)C)[C@H]2O)[C@](C)(O)C[C@@H](C)C(=O)[C@H](C)[C@@H](O)[C@]1(C)O", "outcome": "inactive"}]}, {"read-out": "Interleukin-8 (IL8), CXCL8 (gene 3576)", "test": "BSK_3C_IL8: BioMAP Diversity Plus: 3C Assay for Interleukin-8 (IL8) Biomarker Activity (AID 2283020)", "conditions": "primary human endothelial cells (HUVEC); actives raise or lower the signal", "in_short": "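Endothelial primary cells of human umbilical vein origin are dosed with chemical; after 24 h the IL-8 biomarker is measured by ELISA, and concentration–response is fitted in both directions versus DMSO.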", "values": [{"smiles": "CCOC(=O)COc1ccc2c(c1)CC(NCC(O)c1cccc(Cl)c1)CC2", "note": "(stereo not given)", "AC50": "32.1 µM (active)"}, {"smiles": "O=C1OC(=O)C2C3C=CC(C3)C12", "note": "(stereo not given)", "outcome": "inactive"}, {"smiles": "O=P(OC(CCl)CCl)(OC(CCl)CCl)OC(CCl)CCl", "outcome": "inactive"}, {"smiles": "CCCCCCCCCCCCCCCO", "AC50": "31.2 µM (active)"}, {"smiles": "COCCOCCOCCOC", "outcome": "inactive"}, {"smiles": "CC(C)=CCCC(C)CCO", "note": "(stereo not given)", "outcome": "inactive"}, {"smiles": "C1=CCCC=CCCC=CCC1", "outcome": "inactive"}, {"smiles": "CC[C@H]1CC[C@H](NCc2cc3c(cc2OC)[C@H]2C[C@H]2C(=O)N3C)[C@H](c2ccccc2)N1", "outcome": "inactive"}, {"smiles": "O=C(CCCCCCCCc1cccnc1)N1CCC(C=C(c2ccccc2)c2ccccc2)CC1", "AC50": "8.66 µM (active)"}, {"smiles": "CC(C)(O)c1coc(S(=O)(=O)NC(=O)Nc2c3c(cc4c2CCC4)CCC3)c1", "outcome": "inactive"}, {"smiles": "CCN(C(=O)c1cc(C)cc(OC[C@H](C)Nc2ccncc2)c1)C(C)C", "outcome": "inactive"}, {"smiles": "Cc1ccc(S(=O)(=O)O)cc1C", "outcome": "inactive"}, {"smiles": "CNS(=O)(=O)c1cc(C(=O)N2CCC(CCN3C4CCC3CC(n3c(C)nc5ccccc53)C4)(c3cccc(F)c3)CC2)c(Cl)cc1F", "note": "(stereo not given)", "AC50": "29.4 µM (active)"}, {"smiles": "CCCCC(CC)COC(=O)CCCCCCCCC(=O)OCC(CC)CCCC", "note": "(stereo not given)", "outcome": "inactive"}, {"smiles": "O=C(NS(=O)(=O)/C=C/c1ccccc1)c1ccc(F)cc1Cl", "outcome": "inactive"}, {"smiles": "CCOc1cccc(-n2cc(C(=O)N3CCN(c4cc(C(=O)O)c5ccccc5c4)CC3)nc2-c2ccc(C)cc2)c1", "AC50": "11.9 µM (active)"}, {"smiles": "O=C(OC[C@H]1O[C@@H](OC(=O)c2cc(O)c(O)c(OC(=O)c3cc(O)c(O)c(O)c3)c2)[C@H](OC(=O)c2cc(O)c(O)c(OC(=O)c3cc(O)c(O)c(O)c3)c2)[C@@H](OC(=O)c2cc(O)c(O)c(OC(=O)c3cc(O)c(O)c(O)c3)c2)[C@@H]1OC(=O)c1cc(O)c(O)c(OC(=O)c2cc(O)c(O)c(O)c2)c1)c1cc(O)c(O)c(OC(=O)c2cc(O)c(O)c(O)c2)c1", "outcome": "inactive"}, {"smiles": "COCCOc1cc2cc(C(=O)NC3CCN(C(C)C)CC3)n(CC(=O)Nc3ccc(Cl)cn3)c2cn1", "outcome": "inactive"}, {"smiles": "CCc1cc(SCc2sc(-c3ccc(C(F)(F)F)cc3)nc2CN2CCN(c3ccc(OC)cc3)CC2)ccc1OCC(=O)O", "AC50": "16.7 µM (active)"}, {"smiles": "CCCCCCCCO", "outcome": "inactive"}, {"smiles": "CC(C)CCCCCCOC(=O)c1ccc(C(=O)OCCCCCCC(C)C)c(C(=O)OCCCCCCC(C)C)c1", "outcome": "inactive"}, {"smiles": "Nc1nc2ncc(CNc3ccc(C(=O)N[C@@H](CCC(=O)O)C(=O)O)cc3)nc2c(=O)[nH]1", "outcome": "inactive"}, {"smiles": "Cn1c(=O)cc(Oc2ccc(F)cc2F)c2cnc(NCC(C)(C)O)nc21", "AC50": "1.91 µM (active)"}, {"smiles": "CC(=O)OCCC(C)C", "outcome": "inactive"}, {"smiles": "COC(=O)CC(=O)OC", "outcome": "inactive"}, {"smiles": "Cc1c(-c2cccnc2)c2ccccc2n1CCCCC(=O)O", "outcome": "inactive"}, {"smiles": "Nc1cccc(N)c1", "outcome": "inactive"}, {"smiles": "CC[C@H](C)C(=O)O[C@H]1C[C@@H](C)C=C2C=C[C@H](C)[C@H](CC[C@@H]3C[C@@H](O)CC(=O)O3)[C@H]21", "AC50": "25.5 µM (active)"}, {"smiles": "COC(=O)c1ccccc1O", "outcome": "inactive"}, {"smiles": "CC[C@H]1OC(=O)[C@H](C)[C@@H](O[C@H]2C[C@@](C)(OC)[C@@H](O)[C@H](C)O2)[C@H](C)[C@@H](O[C@@H]2O[C@H](C)C[C@H](N(C)C)[C@H]2O)[C@](C)(O)C[C@@H](C)C(=O)[C@H](C)[C@@H](O)[C@]1(C)O", "outcome": "inactive"}]}]}
